This note sets out measurements from PubChem BioAssay (Tox21).

Inconclusive results are not listed. Where a call stands in place of a potency, no number is given. Values without a mark were called inactive. Calls of active or inactive are those of the source. Calls follow the shape of the dose curve; as a rule, active = well fitted activation curve with a large enough effect in the repeat runs; inconclusive = weak or mixed curves; inactive = no such curve, though single readings can be large or run the other way.
Potency is read from the fitted curve at half-maximal effect.

The target of the assay is Aryl hydrocarbon receptor (Homo sapiens) (UniProt P35869). The experiment in a line: qHTS assay to identify small molecule that activate the aryl hydrocarbon receptor (AhR) signaling pathway (AID 743085). Also: nearly all actives have a fitted effect of over 15% in size.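 As to activation: HG2L7.5c1 human HepG2 liver cells with stably integrated DRE-driven firefly reporter.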 The note with it: HepG2 AhR-luc (HG2L7.5c1), luciferase, 24 h; series mostly up to 70.3 µM. The text has this: U.S. Tox21 Program National Center for Advancing Translational Sciences [NCATS] NIH Chemical Genomics Center [NCGC] U.S. Environmental Protection Agency [EPA] National Institutes of Environmental Health Sciences [NIEHS] National Toxicology Program [NTP] U.S. Food and Drug Administration [FDA] Tox21 Assay overview: The Aryl hydrocarbon Receptor (AhR), a member of the family of basic helix-loop-helix transcription factors, is crucial to adaptive responses to environmental changes. AhR mediates cellular responses to environmental pollutants such as aromatic hydrocarbons through induction of phase I and II enzymes but also interacts with other nuclear receptor signaling pathways. A cell based HepG2-AhR-luc assay (HG2L7.5c1 cell line, developed by Dr. Michael S. Denison, University of California at Davis, was used to assess the activation of AhR. HepG2 (human hepatocellular carcinoma) cells were stably transfected with an Ah receptor-responsive firefly luciferase reporter gene plasmid containing 20 dioxin responsive elements and luciferase reporter gene. Increased luciferase activity can be used to identify the compounds that induce AhR activation.
Aryl hydrocarbon receptor (Homo sapiens), sequence (P35869 whole entry, looked up): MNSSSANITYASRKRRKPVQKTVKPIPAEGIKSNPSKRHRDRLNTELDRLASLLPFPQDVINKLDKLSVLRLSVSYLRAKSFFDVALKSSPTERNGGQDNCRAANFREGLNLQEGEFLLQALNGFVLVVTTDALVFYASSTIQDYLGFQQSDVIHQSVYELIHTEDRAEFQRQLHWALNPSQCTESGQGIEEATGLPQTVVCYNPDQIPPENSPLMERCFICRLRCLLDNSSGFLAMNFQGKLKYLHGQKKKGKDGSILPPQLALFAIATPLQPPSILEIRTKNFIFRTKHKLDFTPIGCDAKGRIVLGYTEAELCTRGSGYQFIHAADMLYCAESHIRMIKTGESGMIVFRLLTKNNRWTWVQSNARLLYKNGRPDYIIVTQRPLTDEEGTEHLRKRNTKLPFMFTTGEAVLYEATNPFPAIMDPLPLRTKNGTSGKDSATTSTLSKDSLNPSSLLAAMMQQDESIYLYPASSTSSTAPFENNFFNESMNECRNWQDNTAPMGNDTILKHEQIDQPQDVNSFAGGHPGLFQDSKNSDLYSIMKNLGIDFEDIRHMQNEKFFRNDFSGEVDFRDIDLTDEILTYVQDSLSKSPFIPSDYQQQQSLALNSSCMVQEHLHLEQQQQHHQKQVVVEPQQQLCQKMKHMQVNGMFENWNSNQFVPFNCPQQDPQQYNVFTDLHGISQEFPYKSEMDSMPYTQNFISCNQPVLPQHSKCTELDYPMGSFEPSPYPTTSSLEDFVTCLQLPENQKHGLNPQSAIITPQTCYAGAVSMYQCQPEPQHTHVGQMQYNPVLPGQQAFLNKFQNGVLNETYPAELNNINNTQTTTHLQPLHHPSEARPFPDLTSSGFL
Tox21 Assay Protocol Summary: 4000 cells in 5 uL/well were dispensed into white wall/solid bottom 1536-well plates using a Multidrop Combi (Thermo Fisher Scientific Inc., Waltham, MA) dispenser. After the assay plates were incubated at 37C for 5 h, 23 nL of compound or DMSO vehicle was transferred to the assay plates by a pintool station (Kalypsys, San Diego, CA). The plates were incubated at 37C for 24 hr. After 1 ul/well of CellTiter-Fluor reagent (Promega, Madison, WI) was added into the assay plates using a Flying Reagent Dispenser (FRD) (Aurora Discovery, CA), the assay plates were incubated at 37C for 30 min. The fluorescence intensity in the plates was measured using a ViewLux plate reader (PerkinElmer, Shelton, CT), followed by the addition of 4 uL of ONE-Glo Luciferase Assay reagent (Promega) using an FRD (Aurora Discovery). After the assay plates were incubated at room temperature for 30 min, luminescence intensity was measured using a ViewLux plate reader (Perkin Elmer).
In general terms: In qHTS, concentration-response curves come from the screen itself.
Regarding `Oc1cc(Cl)cc(Cl)c1`, the Potency entry is “inactive”.

`CC(C)=CC1C(C(=O)OC(C#N)c2cccc(Oc3ccccc3)c2)C1(C)C` (stereo not given): the Potency entry is “inactive”. The same measure, in the same setting: the value for `CNC(=O)/C=C(\C)OP(=O)(OC)OC` was “inactive”. The same measure, in the same setting: the value for `[O]=[Cr](=[O])([OH])[O][Cr](=[O])(=[O])[OH]` was “inactive”; that for `C=CC(=O)[O][Sn]([CH2]CCC)([CH2]CCC)[CH2]CCC` was “inactive”; that for `CC(C)NCC(O)c1ccccc1Cl` (stereo not given) was “inactive”. The same measure, in the same setting: the value for `Clc1cc(Cl)c(-c2cc(Cl)c(Cl)cc2Cl)cc1Cl` was “inactive”.

For `CCCCON=O`, the Potency result was “inactive”. Same read-out and setting: the value for `ClC(Cl)C(Cl)(Cl)Cl` was “inactive”; that for `COc1c2c(cc3c1OCO3)CCN(C)C2` was “inactive”. As for `CSC1=N[C@@](C)(c2ccccc2)C(=O)N1Nc1ccccc1`, the Potency entry was “inactive”.

Regarding `N#Cc1c2ccccc2cc2ccccc12`, the Potency result was “inactive”. The same measure, in the same setting: the entry for `COC(=O)c1ccccc1S(=O)(=O)NC(=O)Nc1nc(C)nc(OC)n1` is “inactive”. The same measure, in the same setting: the value for `NC1CCC(CC2CCC(N)CC2)CC1` (stereo not given) was “inactive”; that for `Fc1ccc(C(OCCN2CCN(CCCc3ccccc3)CC2)c2ccc(F)cc2)cc1` was “inactive”. Still for that read-out and setting: the value for `CC1CCCC1` was “inactive”; that for `Nc1ccccc1-c1ccccc1` was “inactive”; that for `Clc1ccc(C(Cl)(Cl)Cl)cc1Cl` was 26.7 µM (active). As to `COc1ccc2c(c1OC)C(=O)O[C@@H]2[C@H]1c2cc3c(cc2CCN1C)OCO3`, the Potency entry is “inactive”. With `CCN(CC)C(=S)S`, the Potency entry is “inactive”. Still for that read-out and setting: the entry for `COP(=O)(OC)O/C(=C\Cl)c1cc(Cl)c(Cl)cc1Cl` is “inactive”; for `CCCCCON=O` it is “inactive”; for `CCC[CH2][Sn]([CH2]CCC)([CH2]CCC)[CH2]CCC` it is “inactive”. The same measure, in the same setting: the entry for `CCCCC(CC)COC(=O)OOC(C)(C)C` (stereo not given) is “inactive”; for `O.O.O.O=C([O-])[C@H]([O-])[C@@H]([O-])C(=O)[O-].O=C([O-])[C@H]([O-])[C@@H]([O-])C(=O)[O-].[K+].[K+].[Sb+3].[Sb+3]` it is “inactive”; for `CCCCC(CC)COC(=O)c1ccccc1C(=O)OCC(CC)CCCC` (stereo not given) it is “inactive”. On the same count and under the same terms, the value for `CCO/N=C(\CC)C1=C(O)CC(c2c(C)cc(C)cc2C)CC1=O` (stereo not given) was “inactive”. With `c1ccc2nc(N3CCNCC3)ccc2c1`, the Potency entry is “inactive”. Still for that read-out and setting: the entry for `CCC[CH2][Sn]([CH2]CCC)([O]C(C)=O)[O]C(C)=O` is “inactive”; for `CCCCc1ccccc1` it is “inactive”; for `FC(F)C(F)(F)OCC(Cn1cncn1)c1ccc(Cl)cc1Cl` (stereo not given) it is 6.82 µM (active). Same read-out and setting: the entry for `COC(=O)C(C)N(C(=O)c1ccco1)c1c(C)cccc1C` (stereo not given) is “inactive”; for `O=P(Cl)(Cl)Cl` it is “inactive”.

With `CCCCC/C=C\C/C=C\C/C=C\C/C=C\CCCC(=O)NCC(=O)O`, the activation is -2.57% [at 8.47 µM]. In the case of `CN1CCc2cc(Cl)c(O)cc2[C@H]2c3ccccc3CC[C@@H]21`, the Potency entry was “inactive”. For the compound `COP(=S)(OC)Oc1ccc([N+](=O)[O-])c(C)c1`, the Potency was 48.6 µM (active).

Consider `CC(Cc1ccc(O)cc1)NCC(O)c1cc(O)cc(O)c1` (stereo not given), for which the Potency entry was “inactive”. On to `CC(O)C(=O)[O][Hg][c]1ccccc1` (stereo not given), for which the Potency result was “inactive”. On to `Cc1cccc(Cc2cnc[nH]2)c1C`, for which the Potency is 13.3 µM (active).

For the compound `CC(C)C(Nc1ccc(C(F)(F)F)cc1Cl)C(=O)OC(C#N)c1cccc(Oc2ccccc2)c1` (stereo not given), the Potency entry is “inactive”.
